Out of some 360,000 compounds screened, about 350 (0.097%) were called active. This excerpt belongs to a sample that is enriched for actives. Values without a mark were called inactive. Cut-off read from the data, not from the text of the source: active = inhibition above about 16% (passing the limit was not always enough); inconclusive = no clear call, values can overlap the other calls; inactive = below that.
tested on: UDP-N-acetylbacillosamine N-acetyltransferase PglD (Campylobacter jejuni); test: C. jejuni PglD acetyltransferase inhibitors, primary screen, biochemical, DTNB colorimetric, single point (AID 602405); conditions: purified PglD enzyme, DTNB colorimetric CoA detection; at 12.5 µM; stronger effect = higher value

| SMILES | inhibition |
| --- | --- |
| Cc1ccc(S(=O)(=O)N2CCC(C(=O)NCC3CCCO3)CC2)cc1 (configuration not stated) | 34.1% (active) |
| CN(C)Cc1cn(CC[C@H]2CC[C@H](NC(=O)Nc3ccccc3F)[C@@H](CO)O2)nn1 | -0.499% |
| O=C(NNC(=O)c1ccco1)Nc1ccccc1 | 3.41% |
| O=C(C[C@H]1CC[C@H](NC(=O)Nc2ccc(C(F)(F)F)cc2)[C@H](CO)O1)NCCN1CCCC1 | -2.91% |
| CCC(=O)Nc1ccc2c(c1)C(=O)N(C)C[C@@H](OC)[C@@H](C)CN(Cc1ccccc1OC)[C@H](C)CO2 | 0.2% |
| C[C@H]1CCCCO[C@H](CN(C)C(=O)CCC(F)(F)F)[C@@H](C)CN([C@@H](C)CO)C(=O)c2cc(NC(=O)Nc3ccc4c(c3)OCO4)ccc2O1 | 0.932% |
| CC(=O)N1C[C@@H]2[C@H](c3ccccc31)[C@H](CO)N2Cc1ccc(Cl)cc1 | 2.15% |
| C=CCOC(=O)C1=C(C)NC(SCC(=O)OCC)=C(C#N)C1c1ccc(C)cc1 (configuration not stated) | 25.9% (active) |
| COCC(=O)Nc1ccc2c(c1)OC[C@H](C)N(C)C[C@@H](C)[C@@H](OC)CN(C)C2=O | -0.767% |
| C[C@H](CO)N1C[C@H](C)[C@H](CN(C)Cc2ccccc2)Oc2ccc(NC(=O)Cc3ccccc3)cc2C1=O | -3.27% |
| O=C(CNC(=O)c1ccco1)NNC(=O)c1ccc(Br)cc1 | 2.58% |
| CC(C)NC(=O)Nc1ccc2c(c1)C(=O)N([C@H](C)CO)C[C@@H](C)[C@@H](CN(C)S(=O)(=O)c1cccs1)OCCCC[C@@H](C)O2 | -0.385% |
| COc1ccc(S(=O)(=O)N(C)C[C@H]2OCCCC[C@H](C)Oc3ccc(NC(=O)Nc4ccc(F)cc4)cc3C(=O)N([C@@H](C)CO)C[C@H]2C)cc1 | -0.001% |
| CCOC(=O)C1CCN(CC(=O)Nc2ccc(OC)c(S(=O)(=O)N3CCCCC3)c2)CC1 | 2.34% |
| CC(C)CN(C[C@@H]1N[C@@H](CO)[C@H]1c1ccccc1)C(=O)CN(C)C | 5.57% |
| COc1ccc(NC(=O)N(C)C[C@H]2OCCCC[C@@H](C)Oc3ccc(NC(=O)NC4CCCCC4)cc3C(=O)N([C@@H](C)CO)C[C@H]2C)cc1 | 4.17% |
| COc1ccc(CNC(=O)C[C@H]2CC[C@@H]3[C@H](COc4ccc(NC(=O)C5CC5)cc4C(=O)N3C)O2)cc1 | -0.548% |
| COc1ccc(S(=O)(=O)Nc2cccc3c2O[C@@H](CN(C)C(=O)NC(C)C)[C@H](C)CN([C@@H](C)CO)C3=O)cc1 | 3.51% |
| C[C@H]1CCCCO[C@@H](CN(C)C(=O)Nc2cccc3ccccc23)[C@@H](C)CN([C@@H](C)CO)C(=O)c2cc(NS(=O)(=O)c3ccc(Cl)cc3)ccc2O1 | 19.9% |
| COc1cccc(S(=O)(=O)N2CCCCN3[C@H](CO)[C@H](c4ccc(-c5ccncc5)cc4)[C@H]3C2)c1 | 2.87% |
| CC=Cc1ccc2n(c1=O)C[C@@H]1[C@@H](CO)[C@H](C(=O)NCc3cccc(OC)c3)N[C@H]21 (mixture of isomers) | 0.651% |
| COCC#Cc1ccc2c(c1)O[C@@H](CN(C)C(C)=O)[C@H](C)CN([C@H](C)CO)S2(=O)=O | 2.69% |
| COc1ccccc1-c1cnc2c(c1)C(=O)N([C@@H](C)CO)C[C@@H](C)[C@H](CN(C)Cc1cccnc1)O2 | 1.03% |

| SMILES | inhibition |
| --- | --- |
| CSCCC(NC(=O)c1ccccc1)C(=O)N1CCCCCCC1 (configuration not stated) | 6.24% |
| O=S1(=O)CC(NCc2ccccc2)C(Nc2ccc(Cl)cc2)C1 (configuration not stated) | 35.4% (active) |
| COc1ccc(CNC(=O)CN2C(=O)c3ccccc3S2(=O)=O)cc1 | -2.12% |
| CCCC#Cc1ccc([C@H]2[C@@H](CO)N(C(=O)C3CC3)[C@H]2C#N)cc1 | 0.491% |
| CO[C@H]1CN(C)C(=O)c2ccc(NC(=O)c3cnccn3)cc2OC[C@@H](C)N(C(C)=O)C[C@H]1C | -1.18% |
| CC(=O)N(C)C[C@H]1Oc2cc(C#CCN(C)C)ccc2S(=O)(=O)N([C@H](C)CO)C[C@H]1C | -4.02% |
| CN1C(=O)c2cc(NC(=O)C3CCCCC3)ccc2OC[C@H]2O[C@@H](CC(=O)NC3CCCC3)CC[C@@H]21 | -4.23% |
| C[C@@H]1CN([C@@H](C)CO)C(=O)Cc2cc(NS(=O)(=O)c3ccc(Cl)cc3)ccc2O[C@H]1CN(C)Cc1ccc(C(F)(F)F)cc1 | 3.04% |
| CNC(=O)C[C@@H]1CC[C@@H]2[C@H](COC[C@@H](O)CN2S(=O)(=O)c2ccccc2Cl)O1 | 1.56% |
| Cc1ccc(S(=O)(=O)NCC[C@H]2CC[C@H](NC(=O)c3ccccn3)[C@@H](CO)O2)cc1 | 1.02% |
| CC=Cc1ccc2n(c1=O)C[C@H]1[C@H](CO)[C@@H](C(=O)NCc3ccncc3)N(Cc3cncnc3)[C@@H]21 (mixture of isomers) | -1.52% |
| COc1ccccc1CNC(=O)C[C@@H]1CC[C@@H]2[C@@H](COc3ccc(NC(=O)Nc4ccc(F)c(F)c4)cc3C(=O)N2C)O1 | 0.834% |
| CCOc1ccc(NC(=O)CCNC(=O)c2ccc(Br)cc2)cc1 | 1.93% |
| CN(C)C(=O)c1cccc(-c2ccc3c(c2)[C@@H]2[C@@H](CCN2Cc2nccs2)[C@@H](CO)N3)c1 | 0.288% |
| CCCNC(=O)N1C[C@@H](O)COC[C@@H]2O[C@@H](CC(=O)O)CC[C@H]21 | -1.59% |
| Cc1noc(C)c1NC(=O)N(C)C[C@H]1OCCCC[C@H](C)Oc2ccc(NC(=O)Nc3ccc4c(c3)OCO4)cc2C(=O)N([C@H](C)CO)C[C@@H]1C | 3.46% |
| CC(C)CCC(C)NC(=O)c1ccc2nccnc2c1 (configuration not stated) | -0.116% |
| O=C1c2ccccc2S(=O)(=O)N1Cc1c(F)cccc1Cl | -4.6% |
| Cc1ccc(S(=O)(=O)NCCC(=O)NCc2ccc(Cl)cc2)cc1C | -81.7% |
| COC(=O)C[C@@H]1C[C@H]2c3cc(NC(=O)CN(C)C)ccc3O[C@H]2[C@H](CO)O1 | 1.44% |
| COc1ccc(NC(=O)Nc2ccc3c(c2)C(=O)N([C@@H](C)CO)C[C@H](C)[C@H](CN(C)C(=O)Nc2ccccc2)OCCCC[C@@H](C)O3)cc1 | 1.95% |
| O=C(Nc1ccccc1)N[C@@H]1CC[C@H](CCn2cc(C3(O)CCCC3)nn2)O[C@@H]1CO | 2.19% |
| COc1cccc(-c2ccc3c(c2)O[C@H](CN(C)Cc2ccncc2)[C@H](C)CN([C@H](C)CO)S3(=O)=O)c1 | -0.814% |

| SMILES | inhibition |
| --- | --- |
| CN(C)CC#Cc1ccc([C@H]2[C@H](CO)N3CCCCN(CC4CC4)C[C@@H]23)cc1 | 0.034% |
| C[C@@H]1CN([C@H](C)CO)S(=O)(=O)c2ccc(/C=C/c3ccccc3)cc2O[C@@H]1CN(C)C(=O)Nc1ccc(F)cc1 | 4.65% |
| CC(C)CC#Cc1ccc2c(c1)O[C@H](CN(C)C(=O)CC1CC1)[C@@H](C)CN([C@@H](C)CO)S2(=O)=O | 0.792% |
| C[C@@H]1CN([C@@H](C)CO)C(=O)c2cc(NS(C)(=O)=O)ccc2O[C@@H](C)CCCCO[C@@H]1CN(C)C(=O)c1ccccc1 | 2.15% |
| CO[C@@H]1CN(C)C(=O)c2ccc(NC(=O)C3CCCCC3)cc2OC[C@@H](C)N(Cc2nccs2)C[C@@H]1C | 1.22% |
| CC(C)CNS(=O)(=O)c1ccc(CCC(=O)NCc2ccc(Cl)cc2)cc1 | 0.729% |
| CN1C(=O)c2cc(NC(=O)C3CC3)ccc2OC[C@@H]2O[C@H](CC(=O)NCC3CCCCC3)CC[C@@H]21 | 0.676% |
| C[C@H](CO)N1C[C@H](C)[C@H](CN(C)Cc2ccc(C(=O)Nc3ccccc3N)cc2)Oc2c(NC(=O)Nc3ccccc3)cccc2C1=O | 1.92% |
| O=C(c1ccc(F)cc1)N1CCCCN2[C@@H](CO)[C@H](c3ccc(-c4ccccc4)cc3)[C@@H]2C1 | 1.69% |
| C[C@H](CO)N1C[C@H](C)[C@H](CN(C)C(=O)Nc2ccc(C(F)(F)F)cc2)Oc2ccc(N(C)C)cc2CC1=O | 1.24% |
| CCCC(=O)Nc1ccc(C(=O)NCCCn2ccnc2)cc1 | -0.628% |
| COc1ccc(S(=O)(=O)Nc2ccc3c(c2)C(=O)N([C@H](C)CO)C[C@@H](C)[C@H](CN(C)S(=O)(=O)c2ccc(C)cc2)O3)cc1 | 4.85% |
| CO[C@@H]1CN(C)C(=O)c2cc(NC(=O)C3CC3)ccc2OC[C@H](C)N(Cc2ccc(F)cc2)C[C@@H]1C | -0.858% |
| CC(C)CCNC(=O)c1ccc2c(Cl)c3c(nc2c1)CCC3 | 58.9% (active) |
| C=CC1=C(C(=O)O)N2C(=O)[C@@H](NC(=O)/C(=N/OCC(=O)O)c3csc(N)n3)[C@H]2SC1 | 71% (active) |
| C[C@@H]1CN([C@H](C)CO)C(=O)c2cc(C#Cc3ccccn3)cnc2O[C@H]1CN(C)CC1CCOCC1 | 14.4% |
| CCC(=O)N1[C@@H](CO)[C@@H]2c3ccccc3N(C(=O)c3ccccc3F)C[C@@H]21 | -0.466% |
| COc1ccc(NC(=O)Nc2ccc3c(c2)C(=O)N([C@@H](C)CO)C[C@@H](C)[C@H](CN(C)Cc2ccc(Cl)c(Cl)c2)O3)cc1 | 6.96% |
| CCCc1cn(CC[C@@H]2CC[C@H](NS(=O)(=O)c3ccccc3Cl)[C@H](CO)O2)nn1 | -0.55% |
| CCCOc1ccc(F)cc1-c1cc(C(=O)Nc2ccc(F)cc2)[nH]n1 | 21.5% (active) |
| CC(C)C#Cc1ccc([C@@H]2[C@@H](CO)N3CCCCN(C(=O)c4ccc5c(c4)OCO5)C[C@H]23)cc1 | -1.45% |
| COc1ccc(NC(=O)CN(C)C(=O)c2ccc(COc3ccccc3)o2)cc1 | -2.65% |

— PubChem BioAssay AID602405 (Broad Institute, 2012)
